Most compounds without a hit are left out; they make up all but 22% or so of the library.
LmPK inh – LmPK (Leishmania mexicana) enzyme inhibition; Potency, µM (series often up to 57.5 µM), inactives show at the top dose activity change, negative = inhibition, usual class: inhibitors; purified LmPK, Kinase-Glo ATP luminescence, 1 h; Q27686; 290,000 compounds, 0.37% hits; AID 1721; also: potency is read from the fitted curve at half-maximal effect; % is scaled to controls: 0 for no effect and ±100 for the full control effect
Target sequence (Q27686 whole entry, looked up): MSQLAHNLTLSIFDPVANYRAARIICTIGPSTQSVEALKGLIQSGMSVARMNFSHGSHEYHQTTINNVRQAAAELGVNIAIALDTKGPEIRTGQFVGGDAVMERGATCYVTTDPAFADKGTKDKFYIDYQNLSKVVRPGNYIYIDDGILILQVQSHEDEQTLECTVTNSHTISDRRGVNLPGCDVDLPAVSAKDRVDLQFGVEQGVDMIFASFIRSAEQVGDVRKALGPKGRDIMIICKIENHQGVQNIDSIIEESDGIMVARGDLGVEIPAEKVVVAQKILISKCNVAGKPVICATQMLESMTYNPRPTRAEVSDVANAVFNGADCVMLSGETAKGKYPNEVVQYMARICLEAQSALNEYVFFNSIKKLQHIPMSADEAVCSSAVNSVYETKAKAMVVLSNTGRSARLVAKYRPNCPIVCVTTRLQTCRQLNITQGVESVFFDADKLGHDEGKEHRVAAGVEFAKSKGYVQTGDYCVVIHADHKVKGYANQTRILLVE
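In 50 mM imidazole pH 7.2 with 7 mM MgCl2, LmPK (0.1 nM) turned over PEP (0.5 mM) and ADP (0.1 mM) for 1 h at room temperature. Luciferase read-out of ATP.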
Pf growth 48h – inhibits P. falciparum growth in the first generation, 48 h; 310,000 compounds, 5.9% hits; AID 504832; Potency, µM (top dose mostly 28.7 µM), without a hit: top-dose activity change, negative = inhibition, hits mostly inhibitors; P. falciparum luciferase growth in erythrocytes, 48 h; also: potency is read from the fitted curve at half-maximal effect; % is scaled to controls: 0 for no effect and ±100 for the full control effect
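A one-generation exposure of luciferase-tagged malaria parasites in RPMI 1640/Albumax erythrocyte culture, 37 C and 5% CO2. Inhibition is inferred from decreased luminescence after adding detection reagent.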
Shiga inhibitor – blocks Shiga toxin action in Vero cells. Vero cells, Shiga toxin protein synthesis inhibition reporter. inhibition, % at 38.7 µM. 290,000 compounds, 9.2% hits. AID 2315; in the data active = inhibition mostly above about 28%, no sharp cut-off; inactive = mostly below about 43%; also: 0% is about no effect
CHX counter – counter-screen for Shiga toxin inhibitors: cycloheximide protein synthesis inhibition; cell reporter, cycloheximide protein synthesis inhibition counterscreen; max response, %; 300,000 compounds, 12% hits; in the data active = max response mostly above about 13%, no sharp cut-off; inactive = mostly below about 14%; also: read at 38.3 µM for the half of the compounds with a filed dose; 0% is about no effect
Pf growth 96h – P. falciparum growth inhibition at 96 hours; P. falciparum luciferase reporter growth, 96 h; Potency, µM (top dose mostly 28.7 µM), for inactives: at the top dose activity change, negative = inhibition, actives largely listed as inhibitors; 320,000 compounds, 6.9% hits; AID 504834; also: potency is read from the fitted curve at half-maximal effect; % is scaled to controls: 0 for no effect and ±100 for the full control effect
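Readout is luminescence from an integrated firefly luciferase in P. falciparum. Red cells, 2% hematocrit and 0.05% parasitemia final, were cultured with compound through two parasite generations (96 hours) at 37 C, 5% CO2.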
* hit, by the source's call; u = inconclusive; x = no result given; [ ] = dose if it differs, or a comment. Unless noted, calls follow the shape of the dose curve; as a rule, active = well fitted inhibition curve with a large enough effect; inconclusive = small, poorly fitted or top-dose-only effect, or another doubt; inactive = no such curve, though single readings can be large or run the other way.

SMILES	LmPK inh	Pf growth 48h	Shiga inhibitor	CHX counter	Pf growth 96h
CCCc1nc(N2CCOCC2)c2sc(=S)n(-c3ccccc3)c2n1	7%	x	-9	-3	7%
CCOC(=O)Nc1ccc(=O)n(Cc2c(Cl)cccc2Cl)c1	-3%	1%	10	7	-7%
Cc1nc(-c2ccc(Cl)cc2)sc1C(=O)O	-4%[11.5 µM]	120%	91*	25	0%
O=C(CCSc1ccccc1)N1CCN(C(=O)c2ccco2)CC1	9%	27%	99*	35*	x
Cc1cc(C)c(C(=O)CSc2nnc(N)s2)cc1C	9%	39%	21	26*	57%
CCCCOc1cccc(C(=O)Nc2ccc(NC(=O)c3cccs3)cc2)c1	9%	0%	28	-1	4.7µM*
COc1cccc(COC(=O)CCNC(=O)c2ccc(Cl)cc2)c1OC	x	4%	x	x	5%
COc1ccc(N(CC(=O)Nc2ccccc2C(=O)NCCc2ccccc2)S(C)(=O)=O)cc1OC	15%	u	-3	-3	x
CCC(=O)OCC(=O)[C@@]1(OC(=O)CC)[C@H](C)C[C@@H]2[C@@H]3[C@H]([C@@H](O)C[C@@]21C)[C@]1(C)C=CC(=O)C=C1C[C@@H]3Cl	x	2.6µM*	x	x	4.1µM*
CCCCC(=O)Nc1ccc(C(=O)N2CCCC(C(=O)OCC)C2)cc1 (configuration not stated)	5%	u	13	20*	59%
COc1ccc(C(=O)CNc2ccc(C)cc2C)cc1	7%	78%	29	25*	62%
Oc1ccc(CN2CCN(c3ccccc3)CC2)c2cccnc12	3%	7.4µM*	1	-2	-17%
CCN(CC)c1ccc(/C=C(\C#N)C(N)=S)cc1	-5%	0%	39	25*	u
CCOC(=O)C1CCN(C(=O)CCCn2nc(CC)n3c(cc4occc43)c2=O)CC1	3%	-5%	-5	-2	u
Cc1ccc(C)c(C2(O)CC(C)N(C)CC2C)c1 (configuration not stated)	-3%	-2%	-8	-2	6.6µM*
CC(=O)Nc1cc(-c2ccc(Cl)cc2)[nH]n1	-1%	127%	40	44*	-10%
Cc1cc(N/C=C/C(=O)c2ccccc2)ccc1Br	-9%	224%	56*	37*	u
COc1cccc(CNC(=O)Cn2ccc3cc(S(=O)(=O)N4CCCCCC4)ccc32)c1	10%	-30%	-4	-2	-22%
Cc1nc(-c2ccccc2)sc1-c1ccn[nH]1	-13%	183%	69*	28*	292%
CCN1CCN(CCNC(=O)c2ccc(/C=C3/Sc4ccccc4N(Cc4cccc(Cl)c4)C3=O)cc2)CC1	4%	u	-32	-10	u
Cc1nc(C(F)(F)F)c(C(=O)N/N=C(\N)c2ccccn2)s1	-2%	u	12	8	u
COCCCNC(=O)CCC(=O)NNc1nc2ccccc2c2nc(C)nn12	-2%[11.5 µM]	-6%	-8	-7	u
Cc1ccc(/C(O)=C2/C(=O)C(=O)N(CC(=O)O)C2c2ccc([N+](=O)[O-])cc2)cc1 (configuration not stated)	5%	3%	10	-4	u
Cc1cc(S(=O)(=O)NCc2cccnc2)ccc1F	0%	37%	-2	-1	-2%
COc1cc2c3nc4n(c(=O)c3n(CC(=O)NCC3CCCO3)c2cc1OC)CCS4 (configuration not stated)	2%	1%	-7	4	1%
SMILES	LmPK inh	Pf growth 48h	Shiga inhibitor	CHX counter	Pf growth 96h
Cn1c(CCNC(=O)c2ccco2)nc2cc(NC(=O)c3ccco3)ccc21	-3%	77%	49*	23*	46%
COC(=O)c1ccc(COc2cc([N+](=O)[O-])cc3cccnc23)o1	-2%	20%	15	-3	3%
CCN(C(=O)Cc1cccs1)c1nnc(-c2cc(OC)c(OC)c(OC)c2)s1	-6%	5.2µM*	-4	-1	-17%
CC1Sc2ccc(S(=O)(=O)N3CCN(c4cccc(Cl)c4)CC3)cc2NC1=O (configuration not stated)	-3%	0%	2	6	12µM*
COc1cccc(/C=C/C(=O)c2ccc(NS(=O)(=O)c3ccc(C)cc3)cc2)c1	-2%	-28%	-14	-2	u
COCCCNC(=S)N1CCN(C(c2ccccc2)c2ccccc2)CC1	11%	13µM*	-2	-3	-8%
O=C(c1cc(=O)[nH]c2ccccc12)N1CC=C(c2ccccc2)CC1	x	-5%	x	x	43%
Cc1ccc(Cn2c(CN(C)Cc3ccccc3)nc3c2c(=O)n(C)c(=O)n3C)cc1	-1%	u	-14	2	x
COc1ccc(O)c(CN2CCC(n3nccc3NC(=O)C3CCCC3)CC2)c1	-12%	13µM*	-22	1	u
O=c1c2ccc([N+](=O)[O-])c3cccc(c32)c2nc3ccccc3n12	-2%	2%	13	-1	17%
CCN1C(=O)C(C)S/C1=N\S(=O)(=O)c1ccc(Cl)s1 (configuration not stated)	9%	x	-11	-2	8%
N/C(Cc1ccc(Cl)cc1Cl)=N\OC(=O)c1ccccc1	3%	u	32*	19*	32%
O=C(c1ccccc1)N1N=C(c2ccccc2)CC1c1ccccc1[N+](=O)[O-] (configuration not stated)	0%	u	-9	-2	1.7µM*
Cc1ccc(C[n+]2c(-c3ccc(C)cc3)cc(-c3ccc(C)cc3)cc2-c2ccc(C)cc2)cc1	x	0.33µM*	x	x	u
COc1nnc(-c2ccc(C(=O)N3C[C@@H]4C[C@H](C3)c3cccc(=O)n3C4)cc2)c2ccccc12	-2%	u	17	1	2.6µM*
Cn1cccc1/C=C(\C#N)c1ccccc1	14%	12%	23	9	-17%
COc1ccc(CCNS(=O)(=O)c2c(C)[nH]c(C)c2C(=O)N2CCCCC2)cc1OC	7%	u	16	3	u
COc1ccc(C[C@H]2CN3C(=NC[C@@H]3Cc3ccccc3)N2C[C@H](C)NC(=O)CCC2CCCCC2)cc1	5%	1.7µM*	4	-8	2.6µM*
COc1ccc(NC(=O)CCc2nnc3ccc(NCc4ccco4)nn23)cc1OC	-3%	-19%	-9	-2	u
COc1cccc(C(C(=O)NC2CCCC2)N(C(=O)c2ccco2)c2ccc(-n3cnnn3)c(C)c2)c1OC (configuration not stated)	4%	9.3µM*	-9	-3	34%
C=CCNC(=O)c1scc2c1CCCC2	-10%	2%	52	16*	-6%
O=C(NNC(=S)NC(=O)c1cccs1)c1ccc(NC(=O)c2ccccc2)cc1	1%	u	-2	-4	58%
Cc1ccc(NC(=O)CSc2nnc(-c3ccccc3Br)o2)cc1C	3%	x	-10	4	u
O=C(Nc1cc(Br)ccc1O)c1cc(-c2ccc3c(c2)OCO3)on1	0%	u	77*	15*	24%
O=S(=O)(c1ccccc1)n1c(C(O)c2ccccn2)cc2ccccc21 (configuration not stated)	2%	4%	5	-3	-10%
